This is an account of results in the supplement of paper PMC9262897, “Low-cost anti-mycobacterial drug discovery using engineered E. coli” (Nature Communications, 2022).

Structures can show the parent of a compound that is named as a salt. ± gives the standard deviation of the averaged measurements.

Common to all, as to assay: growth (OD600 after 10 h); higher = more growth (less inhibition)
In test [1] the test system is E. coli TESEC Alr+ wild-type control. The settings on record: compound 0.1 mM; raw OD600 reference: median of DMSO wells 0.241, cell-free background 0.041. The protocol:
(§1)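 TESEC Mtb Alr E. coli, or the Alr+ wild-type control, in 384-well plates with Prestwick library compounds at 0.1 mM and 1% DMSO, across arabinose induction levels of 1E3 to 1E7 nM. Growth is read as OD600 after 10 h at 37 °C in triplicate biological replicates.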

The test system of test [2] is E. coli TESEC Mtb Alr. The settings on record: compound 0.1 mM. The protocol:
as §1

The subject of another test is E. coli TESEC Mtb Asd. The settings on record: compound 0.1 mM. As to the method:
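TESEC E. coli strains in which the native enzyme is deleted and replaced by arabinose-inducible Mtb Asd, DapB, CysH or TrpD, each grown in its selective medium. Strains were screened against the Prestwick library at 0.1 mM and 1% DMSO in 384-well format at low and high arabinose induction. Growth is read as OD600 after 10 h in triplicate.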

Test [3] has as its system E. coli TESEC Alr+ wild-type control. As to conditions: compound 0.1 mM; raw OD600 reference: median of DMSO wells 0.49, cell-free background 0.052. As to the method: (§2)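 TESEC Mtb Alr E. coli (ΔaraC ΔtolC ΔentC Δalr ΔdadX, arabinose-inducible Mtb Alr) or the Alr+ wild-type control strain, grown in defined M9-fructose medium without D-alanine in 96-well plates with Prestwick library compounds at 0.1 mM and 1% DMSO. Low Alr induction is 0.1 µM arabinose and high induction is 10 mM arabinose.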

Test [4] has as its system E. coli TESEC Mtb Alr. The settings on record: compound 0.1 mM. As to the method: as §2
The source holds these as a separate data set.

[5] abbreviates: arabinose 1000 nM, raw OD600 reference: median of DMSO wells 0.294, cell-free background 0.041.
Setting [6] is: arabinose 10000 nM, raw OD600 reference: median of DMSO wells 0.264, cell-free background 0.041.
Setting [7] is: arabinose 100000 nM, raw OD600 reference: median of DMSO wells 0.201, cell-free background 0.041.
[8] abbreviates: arabinose 1000000 nM, raw OD600 reference: median of DMSO wells 0.193, cell-free background 0.041.
The mark [9] stands for this setting: arabinose 10000000 nM, raw OD600 reference: median of DMSO wells 0.146, cell-free background 0.041.
Setting [10] is: arabinose induction (level): High, raw OD600 reference: median of DMSO wells 0.331, cell-free background 0.041.
Setting [11] is: arabinose induction (level): Low, raw OD600 reference: median of DMSO wells 0.417, cell-free background 0.041.
Setting [12] is: arabinose 100 nM, raw OD600 reference: median of DMSO wells 0.413, cell-free background 0.052.
Where [13] appears, read: arabinose 10000000 nM, raw OD600 reference: median of DMSO wells […], cell-free background 0.052.

For the compound `N=C(N=C(N)N)N1CCOCC1` [Moroxidine hydrochloride], the growth in test [1] was 0.255 ± 0.02; with E. coli TESEC Mtb Alr [2] (setting [5]) it was 0.288 ± 0.017; with E. coli TESEC Mtb Alr [2] (setting [6]), 0.2687 ± 0.0004; in the test with E. coli TESEC Mtb Alr [2] (setting [7]), 0.225 ± 0.022; with E. coli TESEC Mtb Alr [2] (setting [8]) it was 0.186 ± 0.013; in the test with E. coli TESEC Mtb Alr [2] (setting [9]) it was 0.152 ± 0.0076. The growth in the test with E. coli TESEC Mtb Asd (setting [10]) came to 0.366 ± 0.025; in the test with E. coli TESEC Mtb Asd (setting [11]) it was 0.404 ± 0.032; in test [3], 0.454 ± 0.045; in the test with E. coli TESEC Mtb Alr [4] (setting [12]) it was 0.404 ± 0.011; with E. coli TESEC Mtb Alr [4] (setting [13]), 0.355 ± 0.033.

As for `O=C1c2ccccc2S(=O)(=O)N1CCCCN1CCN(c2ncccn2)CC1` [Ipsapirone], the growth in test [1] was 0.206 ± 0.0034; in the test with E. coli TESEC Mtb Alr [2] (setting [5]), 0.256 ± 0.015; in the test on E. coli TESEC Mtb Alr [2] (setting [6]) it was 0.249 ± 0.0074; with E. coli TESEC Mtb Alr [2] (setting [7]), 0.171 ± 0.0059; with E. coli TESEC Mtb Alr [2] (setting [8]), 0.154 ± 0.007; in the test on E. coli TESEC Mtb Alr [2] (setting [9]), 0.141 ± 0.0076. In addition, the growth came out at 0.226 ± 0.048 in the test on E. coli TESEC Mtb Asd (setting [10]); 0.389 ± 0.064 in the test on E. coli TESEC Mtb Asd (setting [11]); 0.551 ± 0.04 in test [3]; 0.4 ± 0.0047 with E. coli TESEC Mtb Alr [4] (setting [12]); 0.313 ± 0.012 in the test on E. coli TESEC Mtb Alr [4] (setting [13]).

With `Oc1c(Cl)cc(Cl)c2cccnc12` [Chloroxine], the growth is 0.044 ± 0.00076 in test [1]; 0.0429 ± 0.00083 in the test with E. coli TESEC Mtb Alr [2] (setting [5]); 0.0409 ± 0.00069 with E. coli TESEC Mtb Alr [2] (setting [6]); 0.0435 ± 0.00076 in the test on E. coli TESEC Mtb Alr [2] (setting [7]); 0.0415 ± 0.00061 with E. coli TESEC Mtb Alr [2] (setting [8]); 0.0495 ± 0.00057 in the test on E. coli TESEC Mtb Alr [2] (setting [9]). The growth in the test with E. coli TESEC Mtb Asd (setting [10]) was 0.0595 ± 0.0028; in the test with E. coli TESEC Mtb Asd (setting [11]), 0.154 ± 0.05; in test [3], 0.0623 ± 0.0012; in the test on E. coli TESEC Mtb Alr [4] (setting [12]), 0.0554 ± 0.0075; with E. coli TESEC Mtb Alr [4] (setting [13]) it was 0.0726 ± 0.013.

On to `O=C(CCCN1CCC(O)(c2ccc(Br)cc2)CC1)c1ccc(F)cc1` [Bromperidol], for which the growth in test [1] stood at 0.215 ± 0.0079; in the test on E. coli TESEC Mtb Alr [2] (setting [5]), 0.287 ± 0.0074; in the test on E. coli TESEC Mtb Alr [2] (setting [6]), 0.265 ± 0.0061; in the test on E. coli TESEC Mtb Alr [2] (setting [7]), 0.218 ± 0.028; with E. coli TESEC Mtb Alr [2] (setting [8]) it was 0.179 ± 0.0028; in the test with E. coli TESEC Mtb Alr [2] (setting [9]), 0.148 ± 0.0045. In addition, the growth in the test with E. coli TESEC Mtb Asd (setting [10]) worked out at 0.254 ± 0.025; in the test with E. coli TESEC Mtb Asd (setting [11]), 0.344 ± 0.092; in test [3], 0.381 ± 0.013; in the test on E. coli TESEC Mtb Alr [4] (setting [12]), 0.417 ± 0.0095; in the test with E. coli TESEC Mtb Alr [4] (setting [13]), 0.306 ± 0.022.

As for `CC(=O)OCC(=O)[C@@]1(O)CC[C@H]2[C@@H]3CCC4=CC(=O)CC[C@]4(C)[C@@]3(F)[C@@H](O)C[C@@]21C` [Fludrocortisone acetate], the growth in test [1] amounted to 0.188 ± 0.0026; in the test on E. coli TESEC Mtb Alr [2] (setting [5]) it was 0.235 ± 0.021; in the test with E. coli TESEC Mtb Alr [2] (setting [6]), 0.255 ± 0.012; in the test on E. coli TESEC Mtb Alr [2] (setting [7]) it was 0.141 ± 0.0083; with E. coli TESEC Mtb Alr [2] (setting [8]), 0.1074 ± 0.0007; in the test with E. coli TESEC Mtb Alr [2] (setting [9]), 0.128 ± 0.0027. Moreover, the growth was found to be 0.249 ± 0.066 in the test with E. coli TESEC Mtb Asd (setting [10]); 0.37 ± 0.092 in the test on E. coli TESEC Mtb Asd (setting [11]); 0.459 ± 0.028 in test [3]; 0.401 ± 0.0079 with E. coli TESEC Mtb Alr [4] (setting [12]); 0.229 ± 0.02 in the test on E. coli TESEC Mtb Alr [4] (setting [13]).

Consider `CN(C)CCCN1c2ccccc2Sc2ccc(Cl)cc21` [Chlorpromazine hydrochloride], for which the growth was 0.0844 ± 0.00072 in test [1]; 0.054 ± 0.0094 in the test on E. coli TESEC Mtb Alr [2] (setting [5]); 0.04817 ± 5.8e-05 with E. coli TESEC Mtb Alr [2] (setting [6]); 0.0531 ± 0.008 in the test on E. coli TESEC Mtb Alr [2] (setting [7]); 0.0443 ± 0.00046 with E. coli TESEC Mtb Alr [2] (setting [8]); 0.0452 ± 0.00035 in the test with E. coli TESEC Mtb Alr [2] (setting [9]). Besides, the growth was 0.0646 ± 0.0046 in the test with E. coli TESEC Mtb Asd (setting [10]); 0.0699 ± 0.0027 with E. coli TESEC Mtb Asd (setting [11]); 0.105 ± 0.046 in test [3]; 0.425 ± 0.0072 with E. coli TESEC Mtb Alr [4] (setting [12]); 0.0848 ± 0.022 in the test with E. coli TESEC Mtb Alr [4] (setting [13]).

With `CNC[C@H](O)[C@@H](O)[C@H](O)[C@H](O)CO` [Meglumine], the growth in test [1] stood at 0.237 ± 0.0045; in the test on E. coli TESEC Mtb Alr [2] (setting [5]), 0.306 ± 0.016; with E. coli TESEC Mtb Alr [2] (setting [6]), 0.254 ± 0.0031; with E. coli TESEC Mtb Alr [2] (setting [7]), 0.212 ± 0.025; in the test with E. coli TESEC Mtb Alr [2] (setting [8]) it was 0.188 ± 0.0027; with E. coli TESEC Mtb Alr [2] (setting [9]) it was 0.136 ± 0.0042. Moreover, the growth in the test with E. coli TESEC Mtb Asd (setting [10]) came out at 0.325 ± 0.022; with E. coli TESEC Mtb Asd (setting [11]) it was 0.408 ± 0.066; in test [3] it was 0.548 ± 0.015; with E. coli TESEC Mtb Alr [4] (setting [12]), 0.404 ± 0.019; in the test with E. coli TESEC Mtb Alr [4] (setting [13]) it was 0.356 ± 0.011.

Regarding `CC(=O)OCC(CCn1cnc2cnc(N)nc21)COC(C)=O` [Famciclovir], the growth stood at 0.23 ± 0.005 in test [1]; 0.288 ± 0.0069 with E. coli TESEC Mtb Alr [2] (setting [5]); 0.269 ± 0.0058 in the test on E. coli TESEC Mtb Alr [2] (setting [6]); 0.184 ± 0.031 in the test with E. coli TESEC Mtb Alr [2] (setting [7]); 0.21 ± 0.021 in the test with E. coli TESEC Mtb Alr [2] (setting [8]); 0.14 ± 0.0045 in the test on E. coli TESEC Mtb Alr [2] (setting [9]). Further, the growth turned out to be 0.284 ± 0.048 in the test with E. coli TESEC Mtb Asd (setting [10]); 0.386 ± 0.039 in the test on E. coli TESEC Mtb Asd (setting [11]); 0.56 ± 0.17 in test [3]; 0.4163 ± 0.0038 in the test on E. coli TESEC Mtb Alr [4] (setting [12]); 0.346 ± 0.0062 in the test with E. coli TESEC Mtb Alr [4] (setting [13]).

Consider `CC(C)NC[C@H](O)COc1cccc2ccccc12` [(S)-propranolol hydrochloride], for which the growth in test [1] amounted to 0.202 ± 0.0096; with E. coli TESEC Mtb Alr [2] (setting [5]), 0.263 ± 0.011; in the test on E. coli TESEC Mtb Alr [2] (setting [6]), 0.295 ± 0.0058; with E. coli TESEC Mtb Alr [2] (setting [7]) it was 0.18 ± 0.016; in the test with E. coli TESEC Mtb Alr [2] (setting [8]) it was 0.191 ± 0.014; with E. coli TESEC Mtb Alr [2] (setting [9]) it was 0.149 ± 0.0089. In addition, the growth in the test with E. coli TESEC Mtb Asd (setting [10]) was 0.279 ± 0.071; in the test with E. coli TESEC Mtb Asd (setting [11]), 0.308 ± 0.043; in test [3] it was 0.497 ± 0.031; in the test on E. coli TESEC Mtb Alr [4] (setting [12]) it was 0.424 ± 0.0079; in the test with E. coli TESEC Mtb Alr [4] (setting [13]), 0.332 ± 0.016.
